TrxR1 substrate = substrates of rat thioredoxin reductase 1 | AID 588456 | Potency, µM (titrated, usually from 114 µM) | actives 0.01% (n = 390,000) | purified TrxR1 substrate turnover, NADPH consumption readout; also: nearly all actives have a fitted effect of over 50% in size
Target sequence (O89049 whole entry, looked up): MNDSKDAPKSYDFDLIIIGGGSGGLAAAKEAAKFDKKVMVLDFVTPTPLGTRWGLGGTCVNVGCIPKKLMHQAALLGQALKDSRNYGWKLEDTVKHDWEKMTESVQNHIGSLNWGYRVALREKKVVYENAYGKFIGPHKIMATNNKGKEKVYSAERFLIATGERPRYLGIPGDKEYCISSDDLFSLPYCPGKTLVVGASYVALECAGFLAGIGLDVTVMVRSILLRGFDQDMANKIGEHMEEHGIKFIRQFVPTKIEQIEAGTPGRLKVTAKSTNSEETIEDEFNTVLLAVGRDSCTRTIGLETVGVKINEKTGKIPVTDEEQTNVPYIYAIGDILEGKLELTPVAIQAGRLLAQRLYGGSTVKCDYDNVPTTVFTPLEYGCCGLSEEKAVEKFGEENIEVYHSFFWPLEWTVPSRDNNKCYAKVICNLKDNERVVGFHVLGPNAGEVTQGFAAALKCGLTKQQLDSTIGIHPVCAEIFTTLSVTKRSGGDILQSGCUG
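Rat TrxR1, dispensed at 90 nM, was prereduced with 400 uM NADPH (final) for 5 min at ~22 deg C, then incubated with compound 15 min before 400 uM selenite. A first-read NADPH fluorescence drop versus no-compound background flagged substrates.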
FBPA coupling cs = inhibits coupling enzyme system, counter-screen for aldolase hits; coupling enzyme system counterscreen, AmpLite Red fluorescence; activity change, negative = inhibition, % at 58.2 µM, hits read low; actives 0.67% (n = 290,000); in the data active = activity change below about -30%
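Counterscreen of the coupled detection system alone, without aldolase: glyceraldehyde-3-phosphate coupling enzymes plus AmpLite Red readout. Compounds at 57.5 uM final, 10 min RT preincubation, 20 min RT reaction, fluorescence 525/598 nm.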
RORgamma inh = inhibitors of mouse ROR gamma transcriptional activity; P51450; Drosophila S2 Gal4-RORgamma UAS-luciferase reporter, 20 h; Potency, µM (series often up to 53.6 µM), actives largely listed as inhibitors; actives 5.4% (n = 310,000); AID 2551; also: nearly all actives have a fitted effect of over 60% in size
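Drosophila S2 cells stably expressing Gal4-DBD/mouse RORγ fusion under metallothionein promoter plus UAS-luciferase; compound 1 h, then 700 uM CuSO4 induction for 20 h at ambient temperature; inhibition read as reduced luminescence.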
VP16 counter = counter-screen for ROR gamma inhibitors: Gal4-VP16 reporter | Drosophila S2 Gal4-VP16 UAS-luciferase, luminescence, 20 h | Potency, µM (titrated, usually from 53.6 µM), usual class: inhibitors | actives 3.5% (n = 310,000);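 also: Gal4-VP16 expression switched on by copper sulfate through the metallothionein promoter; nearly all actives have a fitted effect of over 50% in size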
GALK inhibitor = galactokinase (human) inhibition | Potency, µM (titrated, usually from 57.5 µM), hits mostly inhibitors | AID 1868 | actives 0.007% (n = 270,000) | Purified GALK, Kinase-Glo residual ATP luminescence
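Luminescence from leftover ATP (Ultra-Glo luciferase/luciferin) served as read-out after a 1 h room-temperature reaction of 5 nM GALK with 35 uM ATP and 100 uM galactose.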
rTrxR1 inhibitor = blocks rat thioredoxin reductase 1. O89049. recombinant rTrxR1, NADPH fluorescence consumption, selenite substrate. Potency, µM (highest dose often 114 µM), most hits filed as inhibitors. actives 1% (n = 390,000). AID 588453; also: nearly all actives have a fitted effect of over 65% in size
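Rat TrxR1 (90 nM in the dispensed reagent) was pre-reduced with 400 uM NADPH for 5 min at room temperature, then incubated with compound for 15 min. After 400 uM selenite was added, NADPH fluorescence (Ex 340/Em 450 nm) was followed for 8 min.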
Each line names hits and unclear results; the compound was inactive in the other large screens. In the library only some 5.9% were active in any assay of this set; here they are far more common. Unless noted, calls follow the shape of the dose curve; as a rule, active = well fitted curve in the direction sought with a large enough effect; inconclusive = small, poorly fitted or top-dose-only effect, or another doubt; inactive = no such curve, though single readings can be large; an effect the other way counts as inactive or inconclusive.

O=C(N/N=C/c1ccccn1)c1cccc(NC(=O)c2ccccc2Cl)c1	none (no result: GALK inhibitor)
O=C(NC(Cc1ccccc1)C(=O)O)OCC1c2ccccc2-c2ccccc21 (stereo unspecified)	none (no result: GALK inhibitor)
COc1cc(/C=N/N=C(\N)c2nonc2N)ccc1O	none
NC(=O)CCN1CCCCC1	none
C/C(=N\NC(=S)NCc1ccccc1)c1ccc2ccccc2c1OC(F)F	RORgamma inh 2.2µM, VP16 counter 2.2µM
CN(CC(=O)Nc1cccc2ccccc12)C(=O)/C=C/c1cccs1	none
Cc1ccc(Nc2nc(-c3ccc(O)c(O)c3)cs2)nc1	RORgamma inh 12.6µM, VP16 counter 6.31µM
CN(C(=O)Cn1cccc1C1=NC(c2ccccc2)CO1)c1ccccc1 (stereo unspecified)	none
O=[N+]([O-])c1ccc(/C=N/NS(=O)(=O)c2ccc(Cl)cc2)o1	VP16 counter inconclusive, rTrxR1 inhibitor 14µM
CCN(CC)S(=O)(=O)c1ccc(NC(=S)NC(=O)C(C)C)cc1	RORgamma inh 13µM, VP16 counter inconclusive
Cc1csc(NC(=O)c2sccc2C)n1	VP16 counter inconclusive
CC(C)C1=NOC(C(=O)N2CCC(N3CCC(C(=O)N4CCOCC4)CC3)CC2)C1 (stereo unspecified)	none
C/C(=N\NC(=O)C1CC1)c1ccc(Cl)cc1	none
COC(=O)COc1ccc(S(=O)(=O)Nc2cc(OC)ccc2OC)cc1	RORgamma inh 5µM, VP16 counter 25µM (no result: TrxR1 substrate, rTrxR1 inhibitor)
O=C1OC(Nc2cc(Br)cc3cccnc23)c2ccccc21 (stereo unspecified)	FBPA coupling cs -40, RORgamma inh inconclusive, VP16 counter 11µM
Cc1ccc(NC(=S)/N=C(\N)Nc2nc(C)c3cc(C)ccc3n2)c(C)c1	RORgamma inh 7.94µM, VP16 counter 7.08µM
CCCC(c1nnnn1CCOC)N(Cc1cc2cc(C)c(C)cc2[nH]c1=O)CC1CCCO1 (stereo unspecified)	FBPA coupling cs -41
COc1cc2c(cc1OC)C(c1cc(Br)c(OC)c(OC)c1)CC(=O)N2 (stereo unspecified)	none
Oc1ccc(N=Nc2ccc3c(c2)OCO3)c2ccccc12	RORgamma inh 0.126µM, VP16 counter 0.631µM (no result: TrxR1 substrate, rTrxR1 inhibitor)
CN1/C(=C/C(=S)NC(=O)C2CCC2)C(C)(C)c2ccccc21	RORgamma inh 6.3µM, VP16 counter 13µM
COc1ccccc1CNC(=O)C(=O)NCC1OCCN1S(=O)(=O)c1ccc(Br)cc1 (stereo unspecified)	none (no result: FBPA coupling cs)
CCN1CCc2nc(N)oc2CC1	rTrxR1 inhibitor 22.4µM (no result: FBPA coupling cs, GALK inhibitor)
CC(C)CC(=O)NC(=S)Nc1cccc(NC(=O)c2ccccc2Cl)c1	RORgamma inh inconclusive, VP16 counter inconclusive, rTrxR1 inhibitor inconclusive
Cc1cccc(-c2c(O)cc(=O)[nH]c2Cl)c1	none
C/C(=N\Nc1ccc([N+](=O)[O-])cc1[N+](=O)[O-])c1cc2c(ccc3ccccc32)oc1=O	none (no result: TrxR1 substrate, rTrxR1 inhibitor)
O=S(=O)(Nc1ccc(Cl)c(Cl)c1)N1CCOCC1	none (no result: RORgamma inh, VP16 counter)
COP(=O)(OC)c1ccc(NCc2cc(O)ccc2O)cc1	rTrxR1 inhibitor 79µM (no result: FBPA coupling cs, RORgamma inh, VP16 counter, GALK inhibitor)
O=C(/C=C/c1cccs1)NC(=S)NNC(=O)c1ccccc1O	RORgamma inh inconclusive
N/C(=N\OC(=O)c1ccc(Cl)cc1Cl)c1cccnc1	VP16 counter inconclusive
O=[N+]([O-])c1c(NCCO)cc(N2CCCCCC2)c2nonc12	RORgamma inh inconclusive
Cc1cc2cc(C(c3nnnn3Cc3ccco3)N3CCc4ccccc43)c(=O)[nH]c2cc1C (stereo unspecified)	rTrxR1 inhibitor inconclusive
COc1ccc([N+](=O)[O-])cc1NC(=O)C(C)N(C)Cc1cccc(OC)c1OC (stereo unspecified)	VP16 counter inconclusive
C/C(=N/NC(=O)c1ccccc1O)c1ccc(N2C(=O)C3CCCCC3C2=O)cc1 (stereo unspecified)	RORgamma inh 13µM, VP16 counter inconclusive
Cc1[nH]n(C(N)=S)c(=O)c1N=Nc1cccc(C(F)(F)F)c1	RORgamma inh 0.112µM, VP16 counter 0.398µM
O=S(=O)(c1ccccc1)N1CCN(C2CCCCCCC2)CC1	RORgamma inh 13µM
CC(C)=CC(=O)OCC(=O)Nc1nc(C)c(Cl)cc1Cl	none
CCOc1cc(C2Nc3ccccc3-c3nnc(SCc4ccccc4)nc3O2)ccc1OC (stereo unspecified)	none (no result: FBPA coupling cs, RORgamma inh, VP16 counter, GALK inhibitor)
COc1ccc(N2CCN(C(=O)COC(=O)[C@@H](NC(=O)OCc3ccccc3)C(C)C)CC2)cc1	none (no result: FBPA coupling cs, RORgamma inh, VP16 counter, GALK inhibitor)
Cc1ccc(NC2=C(N3CCCCC3)C(=O)c3ccccc3C2=O)cc1	FBPA coupling cs -45, VP16 counter inconclusive, rTrxR1 inhibitor inconclusive
c1ccc2c(c1)ncn2-c1ncnc2sc3c(c12)CCCC3	RORgamma inh inconclusive (no result: FBPA coupling cs)
O=C(CCC(=O)CCN1CCCCC1)CCN1CCCCC1	rTrxR1 inhibitor 1.8µM
O=C(N/N=C/c1ccc(N2CCOCC2)o1)c1cccc(F)c1	RORgamma inh 11µM, VP16 counter 13µM, rTrxR1 inhibitor 11µM
O=C(CSc1nnc(SCc2ccccc2)s1)N/N=C/C=C/c1ccccc1[N+](=O)[O-]	RORgamma inh inconclusive, VP16 counter inconclusive
Cn1c(=O)c(=O)n(C)c2cc([N+](=O)[O-])c([N+](=O)[O-])cc21	RORgamma inh 7.9µM, VP16 counter inconclusive
COc1ccccc1/C=C\C=N\n1c(-c2ccc(Cl)cc2)n[nH]c1=S	RORgamma inh 1.6µM, VP16 counter inconclusive
CCC(C)C(=O)Nc1nc(C)c(-c2csc(Nc3ccc(Cl)cc3)n2)s1 (stereo unspecified)	VP16 counter 10µM
CCC1CO1 (stereo unspecified)	none (no result: TrxR1 substrate, FBPA coupling cs, GALK inhibitor, rTrxR1 inhibitor)
CCCn1c(N)c(C(=O)CSc2nnc(C3CC3)n2Cc2ccccc2)c(=O)[nH]c1=O	none
O=c1[nH]ncn1-c1ccccc1	none
CN1CCN(S(=O)(=O)c2ccc(Sc3nnnn3-c3ccccc3)c([N+](=O)[O-])c2)CC1	RORgamma inh 7.1µM, VP16 counter inconclusive, rTrxR1 inhibitor inconclusive (no result: GALK inhibitor)
CCOC(=O)N1CCN(C(=O)CNC(=O)C23CC4CC(CC(C4)C2)C3)CC1	none (no result: FBPA coupling cs)
CCOC(=O)c1cc(-c2ccc(OC)cc2)n(CCC(=O)NCc2ccccc2OC)c1C	none (no result: FBPA coupling cs, RORgamma inh, VP16 counter, GALK inhibitor)
CC1CCN(c2nc(CN3CCCCC3)nc3scc(-c4ccccc4)c23)CC1	RORgamma inh 10µM, VP16 counter 22µM
CC(=O)N1CCN(C2=Nc3cccc4cccc2c34)CC1	FBPA coupling cs -47
CC1(C)CC(=O)C2=C(C1)NC(SCC(=O)Nc1ccccc1)=C(C#N)C21CCCCC1	none
COc1cccc(OC)c1C(=O)NCC12CC3CC(C1)CC(CNC(=O)c1c(OC)cccc1OC)(C3)C2	none
